High-throughput results: PubChem BioAssay, National Center for Advancing Translational Sciences (NCATS)
TDP1 cell CPT = DT40-hTDP1 cell growth loss with CPT | chicken DT40 Tdp1-/-;hTDP1 cells + 20 nM CPT, ATP luminescence, 48 h | Potency, µM (titrated, usually from 46.2 µM), without a hit: top-dose activity change, negative = growth inhibition, usual class: inhibitors | 12% of 420,000 active | AID 686979; also: potency is read from the fitted curve at half-maximal effect; nearly all actives have a fitted effect of over 55% in size
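Chicken DT40 Tdp1-/- cells complemented with human TDP1, 400 cells/well, exposed to compounds plus 20 nM camptothecin for at least 48 h at 37 C; viability read as ATP content by CellTiter-Glo luminescence.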
TDP1 cell noCPT = qHTS for Inhibitors of human tyrosyl-DNA phosphodiesterase 1 (TDP1): qHTS in cells in absence of CPT | DT40 Tdp1-/- hTDP1 cells, no CPT, ATP luminescence, 48 h | Potency, µM (highest dose often 46.2 µM), for the others: top-dose activity change, negative = growth inhibition, actives largely listed as inhibitors | 15% of 420,000 active | AID 686978, 2013; also: potency is read from the fitted curve at half-maximal effect; nearly all actives have a fitted effect of over 55% in size
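Readout: luminescence from CellTiter-Glo after 30 min in the dark at RT. Cells: DT40 Tdp1-/- with stable hTDP1, 400/well. Exposure: compounds alone, ≥48 hr, 37 °C.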
HT1080-NT tox = kills 2HG-producing HT-1080-NT fibrosarcoma cells; HT-1080-NT fibrosarcoma viability, CellTiter-Glo ATP luminescence, 48 h; Potency, µM (top dose mostly 46.1 µM), for inactives: at the highest dose activity, negative = less viability, most hits filed as cytotoxic; 1.6% of 360,000 active;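 also: NT is the 2HG producing partner of a matched IDH1 knockdown line; potency is read from the fitted curve at half-maximal effect; 0% = DMSO-treated cells and -100% = media-only wells without cells; nearly all actives have a fitted effect of over 55% in size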
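Viability by CellTiter-Glo luminescence after 48 h compound exposure at 37C of HT-1080-NT cells (750/well, RPMI, 5% FBS). % activity scaled between DMSO wells and medium-only wells, then curve-fitted and categorized by curve class.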
IL1B secr inh = blocks inflammasome-driven IL-1 beta release; THP-1 LPS/ATP IL-1B secretion, AlphaLISA, 16 h; active compounds read low; activity change, % at 57.5 µM; 4.7% of 360,000 active; AID 743279; in the data active = activity change below about -50%; inconclusive = mostly about -30% to -49%
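THP-1 cells pretreated 1 hr with compounds (up to 57.5 uM final), then stimulated with LPS (250 ng/mL final) plus ATP (1.25 mM final); secreted IL-1B measured by AlphaLISA after 16 hr, decreased signal indicating inhibition.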
HT1080 IDH1KD tx = kills HT-1080 cells with IDH1 knockdown | Potency, µM (titrated, usually from 46.1 µM), inactives show at the highest dose activity, negative = toxicity, hits mostly cytotoxic | HT-1080 IDH1 knockdown viability, ATP luminescence, 48 h | 2% of 360,000 active | AID 686971;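 also: potency is read from the fitted curve at half-maximal effect; 0% = DMSO wells and -100% = cell-free medium wells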
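Assay cells: HT-1080 with IDH1 knockdown, 750 per well, RPMI/5% FBS. Exposure: 48 h at 37 °C following 2 h pre-incubation. Read: CellTiter-Glo luminescence; fitted concentration-response, curve class assigned.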
* = called active by the depositor; ? = inconclusive; . = no result shown; [ ] = dose if it differs, or a comment. A selection: hits, their analogues and other compounds. The true share with any hit is near 19%. Unless noted, calls follow the shape of the dose curve; as a rule, active = well fitted curve in the direction sought with a large enough effect; inconclusive = small, poorly fitted or top-dose-only effect, or another doubt; inactive = no such curve, though single readings can be large; an effect the other way counts as inactive or inconclusive. Unless noted, % is scaled to controls: 0 for no effect and ±100 for the full control effect.

SMILES | TDP1 cell CPT | TDP1 cell noCPT | HT1080-NT tox | IL1B secr inh | HT1080 IDH1KD tx
COc1cc(/C=N/NC(=O)c2ccoc2C)cc(OC)c1O | 0% | 9% | 12% | -13 | 4%
CCOC(=O)c1ccccc1NC(=O)/C=C/c1cc(OC)c(OC)c(OC)c1 | -20% | 6.5µM* | -2% | -7 | 0%
CCOc1ccc(C(=O)NNC2CC(=O)N(Cc3ccc(Cl)cc3)C2=O)cc1OC (stereo not drawn) | 6% | -14% | 6% | -14 | 12%
CCN1CCN(c2ccc(S(=O)(=O)N3CCOCC3)cc2NC(=O)c2ccc(C)c(C)c2)CC1 | ? | ? | -3% | -1 | -7%
CCN(CC)CCCNC(=O)c1sc2nc(-c3ccc(F)cc3)cn2c1C | ? | ? | ? | -20 | ?
CCC(C)NC(=O)c1ccc(CNS(=O)(=O)c2ccc3c(c2)C(C)(C)C(=O)N3C)cc1 (stereo not drawn) | -8% | -11% | 16% | -11 | 1%
O=C(c1ccc2c(c1)OCO2)N1CCOc2ccc(CN3CCC(Oc4cccnc4)CC3)cc2C1 | -1%[9.04 µM] | -15% | . | . | .
CC1CC(C)CN(S(=O)(=O)c2ccc3c(c2)NC(=O)C(C)C(=O)N3)C1 (stereo not drawn) | -21% | -19% | -5% | 41 | 6%
COC(=O)[C@]12CCCCC=C1N(Cc1ccco1)C(=O)[C@H](CC(=O)NCc1ccc(OC)c(OC)c1)C2 | ? | ? | ? | 2 | 10%
CC1CCN(C(=O)/C(=C/c2ccccc2Cl)c2ccccc2)CC1 | ? | ? | ? | -7 | ?
Cc1cc(C)nc(SCc2ccc(C(=O)NNC(=O)Nc3cccc(Cl)c3)cc2)n1 | 21µM* | 13µM* | ? | -100* | ?
COc1ccccc1Nc1nc(-c2cccs2)cs1 | -4% | -1% | 1% | -8 | 2%
O=C(Nc1ccc(Cl)cc1Cl)NC1CCN(S(=O)(=O)c2ccc(F)cc2)CC1 | ? | ? | 26% | 29 | -1%
COc1cc(C(=S)N2CCN(c3cccc(Cl)c3)CC2)ccc1O | 10µM* | 18µM* | ? | 10 | 16µM*
CC1=NN(C(N)=S)C(C)(C)C1 | 25% | -4% | 2% | 15 | 3%
Cc1cc(C)c2nc(C)cc(Nc3ccc(C(=O)N4CCOCC4)cc3)c2c1 | 5% | -23% | -1% | -65* | -4%
Cc1cc[n+](CCC2CCCCC2)c2ccccc12 | 1.3µM* | 0.89µM* | . | . | .
CN(CC(=O)Nc1cc(Cl)ccc1C#N)C1CCS(=O)(=O)C1 (stereo not drawn) | 1% | -2% | -3% | 30 | 2%
CCCOc1ccc(C2c3c(oc4ccccc4c3=O)C(=O)N2CCCN2CCOCC2)cc1 (stereo not drawn) | ? | ? | 22% | -10 | 3%
CCN(C(=O)Cn1c(Cl)nc2c1c(=O)n(C)c(=O)n2C)C1CCCCC1 | 21µM* | 21µM* | 1% | 11 | 0%
COc1ccccc1NS(=O)(=O)c1cc(NC(=O)CNC(=O)c2ccccc2)ccc1C | -25% | -21% | -3% | 0 | 0%
Cc1ccc(N2CCN(C(=O)c3nn(C)c4c3CS(=O)(=O)c3ccccc3-4)CC2)c(C)c1 | 18µM* | 21µM* | 10% | -21 | 16%
O=C(NCCc1c[nH]c2ccccc12)C(=O)c1c[nH]c2ccccc12 | ? | 15µM* | ? | -18 | ?
O=C(Nc1cccc(-c2cccc(F)c2)c1)C1CCN(C2CCC2)CC1 | ? | 5.2µM* | ? | -14 | 0%
N=C(N)SCc1nc2ccccn2c1Br | ? | ? | 9% | -98* | 10%
O=c1c2cc(N3CCOCC3)ccc2[nH]c(=S)n1CCN1CCCC1 | -27% | -15% | -1% | -2 | 1%
